Screens as filed in PubChem BioAssay.
The list is not random: actives were taken first. Their share in the collection is about 4.1%.
DAX1 inh-1: inhibitors of human orphan nuclear receptor DAX1 (NR0B1) | hit rate 0.99% among 340,000 | HEK293 Gal4-DAX1 luciferase reporter, luminescence | P51843 | AID 504766 | inhibition, % at 6.75 µM;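 active = inhibition above the mean over all tested compounds plus 3 SD, cut at about 4.2% in these data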;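 also: inhibition shows as a rise in luminescence from relieved DAX1 repression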
Target sequence (P51843 207-470 limits assumed): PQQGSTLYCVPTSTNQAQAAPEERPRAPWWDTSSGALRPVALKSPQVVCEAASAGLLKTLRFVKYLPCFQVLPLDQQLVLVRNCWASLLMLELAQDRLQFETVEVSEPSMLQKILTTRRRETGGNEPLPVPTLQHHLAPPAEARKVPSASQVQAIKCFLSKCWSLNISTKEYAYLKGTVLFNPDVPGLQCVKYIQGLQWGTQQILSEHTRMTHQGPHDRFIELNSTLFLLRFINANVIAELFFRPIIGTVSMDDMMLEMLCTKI
ssDAF-12 act: activators of S. stercoralis DAF-12 nuclear receptor; HEK293 ssDAF-12/GRIP1 lit1-tk-luc reporter, luminescence; % of 3 µM dafachronic acid response; activation, % at 6.8 µM; hit rate 1% among 370,000; AID 652126;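 active = activation above the mean over all tested compounds plus 3 SD, cut at about 0.9% in these data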
DAX1 inh-2: inhibitors of DAX1 repression of SF-1 activated StAR promoter | HEK293T StAR-luciferase reporter, SF-1/DAX-1 repression relief | inhibition, % at 6.8 µM | hit rate 1.1% among 370,000 | AID 652010;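 active = inhibition above the mean over all tested compounds plus 3 SD, cut at about 3.6% in these data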;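 also: higher inhibition means more luminescence from relief of DAX-1 repression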
hgDAF-12 ag: activates the H. glycines DAF-12 receptor ligand-binding domain; activation, % at 6.8 µM; hit rate 1.8% among 370,000; HEK293 GAL4-hgDAF12 UAS-luciferase reporter, agonist luminescence; normalized to butyrate control;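 active = activation above a cutoff set at the mean of all screened compounds plus 3 SD, cut at about 10% in these data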
hcDAF12 agonist: H. contortus DAF-12 activation, primary screen | AID 652067 | HEK293 hcDAF-12 lit1-tk-luc reporter, luminescence; 0% DMSO, 100% Δ7-dafachronic acid | hit rate 1.4% among 370,000 | activation, % at 6.8 µM;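 active = activation above the mean of all tested compounds plus 3 SD, cut at about 5.5% in these data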
Each line names hits and unclear results; the compound was inactive in the other large screens.

CN1C2=N[C@H](c3ccc(Br)cc3)CC(=O)N2/C(=C\c2ccccc2)[C@@H]1c1ccccc1	none (no result: DAX1 inh-1, DAX1 inh-2)
COc1ccc2nc(NN=Cc3cccc(C)n3)cc(C)c2c1	none (no result: DAX1 inh-1)
Cn1c(-c2nnn(-c3ccc(F)cc3)n2)cc2ccccc21	hcDAF12 agonist 12 (no result: DAX1 inh-1)
CN(/N=C/c1cccnc1)c1cnn(-c2ccc(F)c(Cl)c2)c(=O)c1Cl	none
CCN(CC)C(=O)c1cccc(-c2csc(C(O)c3cccc(Cl)c3)n2)c1 (stereo not drawn)	none (no result: DAX1 inh-1)
CN=C1S/C(=C\c2cn(CC(=O)OC)c3ccccc23)C(=O)N1C	ssDAF-12 act 0.9
CC(=O)c1cccc(NC(=O)c2sc3nc4n(c(=O)c3c2C)CCCCC4)c1	none
O=C(NCc1ccco1)c1ccc2c(=O)n(-c3ccccc3)c(=S)[nH]c2c1	DAX1 inh-1 4.9
COc1cccc(NC(=O)c2nnn(CCc3ccccc3)c2N)c1	DAX1 inh-1 6.0
Cc1cccc(CNc2ncnc3ccc(-c4ccoc4)cc23)c1	none
COc1ccc(NC(=O)c2ccco2)cc1NC(=O)COc1ccccc1[N+](=O)[O-]	DAX1 inh-1 4.6
O=C1/C(=C\c2cccnc2)CCc2ccccc21	hgDAF-12 ag 11.7
Cn1nccc1C(=O)Nc1ccc(Cl)cc1	none
COCc1cc(=O)[nH]c(-c2csc(C)n2)n1	none
COc1cc(C(=O)Oc2c(OC)cc(C(=S)N3CCOCC3)cc2OC)cc(OC)c1OC	DAX1 inh-1 5.0
CCOC(=O)[C@@]12CN(C(=O)OC(C)(C)C)CC=C1N(Cc1ccc(OC)cc1)C(=O)[C@H]2CC(=O)NCC12CC3CC(CC(C3)C1)C2	none (no result: DAX1 inh-1)
CCCC1CCC2(CCCN2CCOC(=S)Nc2ccccc2)CC1 (stereo not drawn)	none (no result: DAX1 inh-1, DAX1 inh-2)
Cc1ccccc1-n1c(Cn2c(=O)sc3ccccc32)nnc1SCC(N)=O	DAX1 inh-1 4.6
O=C(O)c1ccc2c(c1)SC1=NS(=O)(=O)CCN12	none
CCC(NC(=O)c1cc(COc2ccc(OC)cc2Cl)on1)c1ccncc1 (stereo not drawn)	none
COCc1nnc(NC(C)=O)s1	DAX1 inh-1 5.5
CCOC(=O)Cc1nnc(NC(=O)COc2ccc(OC)cc2)s1	DAX1 inh-1 4.7
COc1ccc(N=C2C(=Nc3ccc(OC)cc3)N(c3ccc(OC)cc3)C(=S)N2C(=O)c2ccc(OC)cc2)cc1	none
O=C(NNC(=O)c1ccncc1)NC1CCCCC1	DAX1 inh-1 4.8
COCCN(C(=O)CSc1nnc(-c2ccccc2F)o1)c1c(N)n(Cc2ccccc2)c(=O)[nH]c1=O	none
CC(C)Cc1ccc(C(C)C(=O)OCC(=O)c2c[nH]c3ccccc23)cc1 (stereo not drawn)	none
Cc1cccc(NC(=O)c2cnc3sccn3c2=O)c1C	DAX1 inh-2 3.9, hgDAF-12 ag 12 (no result: DAX1 inh-1)
O=C(Nc1ccc(F)cc1)c1cc2ccccc2o1	DAX1 inh-1 4.3, ssDAF-12 act 1.6, hcDAF12 agonist 6.5
c1ccc(CCn2nnnc2CN2CCCc3ccccc32)cc1	hcDAF12 agonist 5.8
COc1ccc(-c2noc(C3CCCN(C(=O)Nc4ccccc4F)C3)n2)cc1 (stereo not drawn)	hgDAF-12 ag 10.5
O=C(O)C(Cc1ccccc1)N1C(=O)c2cccc3cccc(c23)C1=O (stereo not drawn)	ssDAF-12 act 1.7
COC(=O)[C@H](CC(C)C)N1Cc2nnn(Cc3ccccc3)c2-c2cc(F)ccc2S1(=O)=O	none (no result: DAX1 inh-1)
C=CCNC(=O)C1CCN(c2cncnc2)CC1	none (no result: DAX1 inh-1)
O=C(Nc1ccc(Cl)c(Cl)c1)C1CCCN1S(=O)(=O)c1cccc2cccnc12 (stereo not drawn)	none (no result: DAX1 inh-1)
O=C(NCc1ccccn1)c1ccc(Cl)c(S(=O)(=O)N2CCCCC2)c1	none
CC(=O)Nc1ccc(CNc2ncnc3ccc(-c4c(C)noc4C)cc23)cc1	ssDAF-12 act 1.2, hcDAF12 agonist 6.3
CN1c2ccc(-c3cccc(F)c3)cc2[C@H]2[C@H](CCN2S(=O)(=O)c2cccc(F)c2)[C@H]1CO	none (no result: DAX1 inh-1)
COc1ccc(NC(=O)C(c2ccnc3ccccc23)n2c(=O)c(-c3ccccc3)nc3ccccc32)cc1 (stereo not drawn)	hcDAF12 agonist 5.6 (no result: DAX1 inh-1)
Cc1cc(C)cc(NC(=O)O[C@@H]2CC[C@@]34CCCN3C(=O)CCC[C@H]4C2)c1	none (no result: DAX1 inh-1, DAX1 inh-2)
CC(=NN(Cc1ccccc1)c1ccccc1)c1ccccc1	DAX1 inh-1 4.5
O=C(c1ccccc1)c1cnc(Nc2ccccc2Cl)s1	DAX1 inh-1 6.8 (no result: ssDAF-12 act, DAX1 inh-2, hgDAF-12 ag, hcDAF12 agonist)
CCCCOC(=O)Nc1ccc(C(C)C)cc1	none
CCOC(=O)[C@]12CCCCC/C=C\1N(CCc1ccc(Cl)cc1)C(=O)[C@H]2CC(=O)NCc1cccc(C(F)(F)F)c1	none (no result: DAX1 inh-1)
COc1ccc(NC(=O)N2CCCCC2)cc1	none
O=[N+]([O-])c1ccccc1/C=C/C=N/N1CCCCC1	DAX1 inh-1 7.3, hgDAF-12 ag 11
C/C(=N/NC(=O)c1cc(C)[nH]n1)c1ccncc1	none
Cc1ccc(-c2nc(N=Nc3ccc(O)cc3)n[nH]2)cc1	hgDAF-12 ag 11.3
Oc1cccc(N2CCN(c3cccc(O)c3)CC2)c1	ssDAF-12 act 0.9 (no result: DAX1 inh-1)
COc1ccc(Nc2nccc3c2nnn3C)cc1	DAX1 inh-2 4.2
COC(=O)Cc1c(O)ccn(CCc2c[nH]c3ccccc23)c1=O	none
O=C(CN1CCN(Cc2ccccc2Cl)C1=O)NCc1cccnc1	DAX1 inh-1 6.0
Cc1cc2c(cc1C)-n1nnnc1C(N1CCN(c3ccccn3)CC1)C(c1ccc3c(c1)OCO3)=N2 (stereo not drawn)	hcDAF12 agonist 6.3 (no result: DAX1 inh-1)
Cc1c(Br)c(C(=O)N2CCc3ccccc32)nn1C	DAX1 inh-1 4.4
O=C(CCC(=O)c1ccc[nH]1)c1ccc(Cl)cc1	hgDAF-12 ag 12.2, hcDAF12 agonist 6.0
O=C(C1CC(=O)N(C2CCCCC2)C1)N1CCc2ccccc21 (stereo not drawn)	hcDAF12 agonist 6.2
COC(=O)c1ccc(C(=O)Nc2ccc3nc(-c4ccncc4)[nH]c3c2)cc1	none
Cc1ccc(Nc2nc(N)nc(COC(=O)C3=COCCO3)n2)cc1	DAX1 inh-2 3.6
CCN(C)c1ccc(/C=N\n2nnnc2N)cc1	hgDAF-12 ag 12.5
Cc1cccc(S(=O)(=O)N(C)C[C@@H]2OCc3cnnn3CCCC(=O)N([C@H](C)CO)C[C@H]2C)c1	none
O=C(/C=C/c1ccco1)N1CCCC(c2ccccc2)C1 (stereo not drawn)	none
CCOc1ccc(OCc2ccc(C(=O)O)o2)cc1	none
CCc1cc(CNC(=O)CCc2nnc(CCCc3ccccc3)o2)on1	hgDAF-12 ag 13.0
Cc1cc(C)cc(Nc2ncc3c(n2)CCCC3=O)c1	DAX1 inh-2 3.9
COc1ccc(CN2C[C@]3(C=C(C)Cn4c(=O)n(-c5ccccc5)c(=O)n43)N=C2NC(=O)c2ccccc2)c(OC)c1	none (no result: DAX1 inh-1)
O=C(NCc1cccnc1)c1csc([C@@H]2C[C@H](O)[C@@H](CO)O2)n1	none (no result: DAX1 inh-1)
O=C(O)c1ccccc1C=NN=C1c2ccccc2-c2ccccc21	none
Cc1occc1C(=O)NN=C1C2CC3CC(C2)CC1C3	DAX1 inh-2 4.0
